{
  "source": "paper PMC4336329",
  "about": "(PLoS ONE, 2015)",
  "note": "Among all 310,000 compounds or so, about 14,000 (4.5%) showed an effect of 50% or more. Effects have a minus sign here. This is one part of a sample in which strong results are shown more often than they occur.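 Note: peak tail current of the secondary pulse compared with the same well before compound.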",
  "data": [
    {"target": "human ether-à-go-go-related gene (hERG) potassium channel (human, UniProt Q12809)", "sequence (Q12809 whole entry, looked up)": "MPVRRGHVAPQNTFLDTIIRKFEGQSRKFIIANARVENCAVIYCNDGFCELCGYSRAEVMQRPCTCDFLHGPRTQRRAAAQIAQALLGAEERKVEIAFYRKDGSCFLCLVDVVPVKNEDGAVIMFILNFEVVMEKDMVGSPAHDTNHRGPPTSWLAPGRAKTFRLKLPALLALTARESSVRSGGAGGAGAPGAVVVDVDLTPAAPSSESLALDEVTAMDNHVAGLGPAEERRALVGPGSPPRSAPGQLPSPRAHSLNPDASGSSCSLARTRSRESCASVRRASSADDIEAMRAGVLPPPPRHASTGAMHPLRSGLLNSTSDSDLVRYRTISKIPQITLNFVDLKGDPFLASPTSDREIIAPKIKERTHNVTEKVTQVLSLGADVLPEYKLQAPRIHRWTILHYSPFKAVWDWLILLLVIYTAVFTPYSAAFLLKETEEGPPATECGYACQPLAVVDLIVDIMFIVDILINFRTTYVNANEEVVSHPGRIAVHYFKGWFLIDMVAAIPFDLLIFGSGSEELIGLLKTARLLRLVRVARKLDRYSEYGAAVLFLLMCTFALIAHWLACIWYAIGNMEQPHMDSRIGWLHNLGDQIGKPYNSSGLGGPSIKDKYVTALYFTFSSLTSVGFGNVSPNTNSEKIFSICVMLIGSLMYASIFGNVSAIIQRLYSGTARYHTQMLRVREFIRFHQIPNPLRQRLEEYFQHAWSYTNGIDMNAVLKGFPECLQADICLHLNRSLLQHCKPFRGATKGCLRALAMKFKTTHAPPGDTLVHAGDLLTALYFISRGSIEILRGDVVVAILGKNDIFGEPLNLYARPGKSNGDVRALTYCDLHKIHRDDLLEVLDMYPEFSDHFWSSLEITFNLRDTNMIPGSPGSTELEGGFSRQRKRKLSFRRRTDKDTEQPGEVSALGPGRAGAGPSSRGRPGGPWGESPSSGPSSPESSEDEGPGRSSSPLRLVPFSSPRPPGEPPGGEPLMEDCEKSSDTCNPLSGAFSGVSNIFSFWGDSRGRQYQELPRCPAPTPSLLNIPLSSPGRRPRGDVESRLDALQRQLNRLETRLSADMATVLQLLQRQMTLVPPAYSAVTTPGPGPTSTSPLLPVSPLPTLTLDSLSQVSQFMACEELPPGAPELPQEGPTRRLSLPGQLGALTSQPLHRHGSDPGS", "assay": "primary screen, population patch clamp on CHO cells stably expressing hERG; higher = less effect of the substance", "units": {"hERG current change (%, negative = inhibition) at 10uM": "%"}, "values": [
      {"smiles": "O=C(NCCCNc1ccc(C(F)(F)F)cc1[N+](=O)[O-])c1cc(F)c(F)cc1Cl", "hERG current change (%, negative = inhibition) at 10uM": -15.7},
      {"smiles": "CCOC(=O)c1nn(-c2ccccc2)c2nnc(Cc3ccc(Cl)cc3)c(=O)n12", "hERG current change (%, negative = inhibition) at 10uM": 3.57},
      {"smiles": "CCc1ccc(N(C(=O)c2csnn2)C(C(=O)NC2CCCC2)c2cccnc2)cc1", "note": "(centres unmarked)", "hERG current change (%, negative = inhibition) at 10uM": -24.9},
      {"smiles": "COC(=O)C1=C(C(=O)OC)[C@@H]2N(C)c3ccc(OC)cc3[C@@]23C[C@@H](C(=O)OC)N(C(=O)NC2CCCCC2)C3=N1", "hERG current change (%, negative = inhibition) at 10uM": -26},
      {"smiles": "CN(C)CCCOC(=O)c1ccc(Cl)cc1Cl.Cl", "hERG current change (%, negative = inhibition) at 10uM": -38.8},
      {"smiles": "CC(C(=O)NCc1ccc2c(c1)OCO2)N1c2cccc3cccc(c23)S1(=O)=O", "note": "(centres unmarked)", "hERG current change (%, negative = inhibition) at 10uM": -22.7},
      {"smiles": "CCOC(=O)C1CCN(C(=O)CCc2c(C)nc3c(-c4ccc(F)cc4)c(C)nn3c2C)CC1", "hERG current change (%, negative = inhibition) at 10uM": -71.1},
      {"smiles": "CCOC(=O)CNc1c(-c2ccccc2)nc2ccc(Cl)cn12", "hERG current change (%, negative = inhibition) at 10uM": -64.4},
      {"smiles": "COc1cccc(CN2CCCN(S(=O)(=O)c3ccc(Br)cc3)CC2)c1", "hERG current change (%, negative = inhibition) at 10uM": -58.6},
      {"smiles": "COc1ccccc1-c1cc(C(=O)N2CCCC2)no1", "hERG current change (%, negative = inhibition) at 10uM": -8.67},
      {"smiles": "COc1ccc(N2CCN(C(=O)c3cc(=O)[nH]c4ccccc34)CC2)cc1", "hERG current change (%, negative = inhibition) at 10uM": -0.412},
      {"smiles": "COCCn1c(C)cc(C(=O)CSc2ccc(NC(C)=O)cc2)c1C", "hERG current change (%, negative = inhibition) at 10uM": 12.4},
      {"smiles": "CN1CCN(C(=O)c2ccccc2Nc2ccc(SC(F)F)cc2)CC1.Cl", "hERG current change (%, negative = inhibition) at 10uM": -26},
      {"smiles": "O=C(c1ccc(C(F)(F)F)cc1)C1CCCN(C(=O)CCc2ccncc2)C1", "note": "(centres unmarked)", "hERG current change (%, negative = inhibition) at 10uM": -59.4},
      {"smiles": "CCOC(=O)C(C)Sc1nc2c(c(=O)[nH]c(=O)n2C)n1C/C=C(/C)Cl", "note": "(centres unmarked)", "hERG current change (%, negative = inhibition) at 10uM": -72.8},
      {"smiles": "Cc1ccc(SCCNC(=S)Nc2cc(C)ccc2C)cc1", "hERG current change (%, negative = inhibition) at 10uM": 4.34},
      {"smiles": "COC(=O)c1ccc2nc(C)cc(Nc3ccccc3C)c2c1.Cl", "hERG current change (%, negative = inhibition) at 10uM": -47.5},
      {"smiles": "COc1ccc(CCNC(=O)Cc2cc(=O)[nH]c(=O)[nH]2)cc1OC", "hERG current change (%, negative = inhibition) at 10uM": -9.44},
      {"smiles": "COC(=O)c1ccc(N2CCOCC2)c(NC(=O)c2ccc(Br)o2)c1", "hERG current change (%, negative = inhibition) at 10uM": 7.34},
      {"smiles": "COCCCNC(=O)c1ccc(CS(=O)(=O)c2cccc(C(F)(F)F)c2)o1", "hERG current change (%, negative = inhibition) at 10uM": -8.62},
      {"smiles": "CC(=O)c1cnc(Oc2cc(Cl)ccc2Cl)nc1C", "hERG current change (%, negative = inhibition) at 10uM": 0.763},
      {"smiles": "COc1ccc(CCNC(=S)NC2CCN(Cc3ccccc3)CC2)cc1OC", "hERG current change (%, negative = inhibition) at 10uM": -39.1},
      {"smiles": "CC(C)c1ccc(S(=O)(=O)N2CCN(CC(=O)Nc3ccc4c(c3)OCO4)CC2)cc1", "hERG current change (%, negative = inhibition) at 10uM": -13.9},
      {"smiles": "COc1ccc(-c2csc(N(CC3CCCO3)C(=O)c3cccs3)n2)cc1", "note": "(centres unmarked)", "hERG current change (%, negative = inhibition) at 10uM": -11.4},
      {"smiles": "CCN(CC)S(=O)(=O)c1ccc(/C=C/C(=O)OCC#N)cc1", "hERG current change (%, negative = inhibition) at 10uM": -12.4},
      {"smiles": "CCN(c1ccccc1)S(=O)(=O)c1cccc(C(=O)NCC2(N(C)C)CCCCC2)c1", "hERG current change (%, negative = inhibition) at 10uM": -60.5},
      {"smiles": "CCOc1ccc(C(=O)CCC(=O)NC(CC(C)C)C(=O)OC)cc1", "note": "(centres unmarked)", "hERG current change (%, negative = inhibition) at 10uM": -2.17},
      {"smiles": "COc1ccc(/C=C/c2cc(C(F)(F)F)on2)cc1", "hERG current change (%, negative = inhibition) at 10uM": 16.4},
      {"smiles": "CC(C)(C)C(=O)Nc1nnc(SCC(=O)NC2CCCCC2)s1", "hERG current change (%, negative = inhibition) at 10uM": 2.34},
      {"smiles": "Cc1ncc(CN2CCCC(C(=O)c3cccc(Cl)c3)C2)s1", "note": "(centres unmarked)", "hERG current change (%, negative = inhibition) at 10uM": -13.6},
      {"smiles": "CCCCN1C2CCCC1CC(NC(=O)c1cccc(OC)c1)C2", "note": "(centres unmarked)", "hERG current change (%, negative = inhibition) at 10uM": -19.3},
      {"smiles": "CCOC(=O)C(CC)/C(C)=N\\NC(=O)c1cccc(C)c1", "note": "(centres unmarked)", "hERG current change (%, negative = inhibition) at 10uM": 35.5},
      {"smiles": "Cc1nc2ncnn2c(C)c1CCC(=O)Oc1ccccc1", "hERG current change (%, negative = inhibition) at 10uM": -5.02},
      {"smiles": "C/C(=N\\NC(=O)c1nnn(-c2nonc2N)c1-c1cccs1)c1ccc(C)cc1", "hERG current change (%, negative = inhibition) at 10uM": -0.452},
      {"smiles": "O=C(CC1C(=O)NCCN1C(=O)c1ccc([N+](=O)[O-])cc1)Nc1cccc(Cl)c1", "note": "(centres unmarked)", "hERG current change (%, negative = inhibition) at 10uM": -40.4},
      {"smiles": "NC(=O)COC(=O)CC12CC3CC(CC(Br)(C3)C1)C2", "hERG current change (%, negative = inhibition) at 10uM": 24.6},
      {"smiles": "NCCNC(=O)c1c(NC(=O)c2ccccc2)sc2c1CCCC2", "hERG current change (%, negative = inhibition) at 10uM": 15.4},
      {"smiles": "CN(Cc1cn[nH]c1-c1cc2ccccc2o1)CC1CCOCC1", "hERG current change (%, negative = inhibition) at 10uM": -66.4},
      {"smiles": "COc1ccc(COC(=O)C2CC(=O)N(Cc3ccc(C)cc3)C2)cc1", "note": "(centres unmarked)", "hERG current change (%, negative = inhibition) at 10uM": -58.3},
      {"smiles": "c1cncc(N=c2scc(-c3cccc4ccccc34)n2CCCn2ccnc2)c1", "hERG current change (%, negative = inhibition) at 10uM": -56.5},
      {"smiles": "O=C(COC(=O)c1cnccn1)c1ccc(Cl)cc1", "hERG current change (%, negative = inhibition) at 10uM": 24.4},
      {"smiles": "COC(=O)c1ccc(NC(=S)Nc2cccc(C)n2)cc1", "hERG current change (%, negative = inhibition) at 10uM": -0.48},
      {"smiles": "CCN1CCN(C(=O)C2CCN(Cc3nc(-c4cccc(Cl)c4)oc3C)CC2)CC1", "hERG current change (%, negative = inhibition) at 10uM": -42.9},
      {"smiles": "O=C(CSc1nnc(NC(=O)c2ccco2)s1)NC1CCCC1", "hERG current change (%, negative = inhibition) at 10uM": 18.6},
      {"smiles": "CC(=O)Nc1sc(C)c(C)c1C(=O)OCC(=O)N(CC(C)C)c1c(N)n(Cc2ccccc2)c(=O)[nH]c1=O", "hERG current change (%, negative = inhibition) at 10uM": -1.37},
      {"smiles": "CCN(CC)CCN1C(=O)C2C3c4ccccc4C(c4ccccc43)C2C1=O", "note": "(centres unmarked)", "hERG current change (%, negative = inhibition) at 10uM": -2.51},
      {"smiles": "S=c1[nH]nc(CSCCOc2ccccc2)o1", "hERG current change (%, negative = inhibition) at 10uM": 8.24},
      {"smiles": "Cc1cc(C)n(-c2cc(N3CCN(S(=O)(=O)c4ccc(Cl)cc4)CC3)ccc2[N+](=O)[O-])n1", "hERG current change (%, negative = inhibition) at 10uM": -32.8},
      {"smiles": "Oc1ccc(Br)cc1CN1CCCCCCC1", "hERG current change (%, negative = inhibition) at 10uM": -47.6},
      {"smiles": "c1ccc(CN2CCCC3(CCCN(Cc4nc(CC5CC5)no4)C3)C2)cc1", "note": "(centres unmarked)", "hERG current change (%, negative = inhibition) at 10uM": -52.1},
      {"smiles": "COc1ccc([N+](=O)[O-])cc1N(CC(O)CN(CC(C)C)CC(C)C)S(=O)(=O)c1ccc(C)cc1.Cl", "note": "(centres unmarked)", "hERG current change (%, negative = inhibition) at 10uM": -13.7},
      {"smiles": "Cc1nc2ccccn2c1C(=O)N/N=C/c1ccccc1", "hERG current change (%, negative = inhibition) at 10uM": 11.6},
      {"smiles": "CCC(C(=O)NC1CCCCC1)N(C(=O)c1snc(C(N)=O)c1N)c1ccc(OC)cc1OC", "note": "(centres unmarked)", "hERG current change (%, negative = inhibition) at 10uM": -69.3}
    ]}
  ]
}
